Laboratory results published in PubChem BioAssay (NCATS).
Results filed as inconclusive are left out. Entries that show only a call come without a potency. Values without a mark were called inactive. Calls of active or inactive are those of the source. The call rests on the fitted dose curve; in most records, active means well fitted curve in the direction sought with a large enough effect; inconclusive means small, poorly fitted or top-dose-only effect, or another doubt; inactive means no such curve, though single readings can be large; an effect the other way counts as inactive or inconclusive. Where a SMILES comes first, the peptide text is derived from it. [ ]: non-standard residue; d: D form. pGlu = O=C1CC[C@@H](C(=O)O)N1

Experiments:
[1] = molecular target: N-terminal Xaa-Pro-Lys N-methyltransferase 1 (Homo sapiens) (UniProt Q9BV86); assay: qHTS Assay for Inhibitors of N-terminal methyltransferase 1 (NTMT1): LOPAC validation of the NTMT1 SAHH-coupled ThioGlo3 Assay (AID 1347143); details: recombinant NTMT1, SAHH-coupled ThioGlo3 fluorescence; series mostly up to 114 µM; further: nearly all actives have a fitted effect of over 70% in size
Outline: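 Fluorescence read-out (excitation 340nm, emission 450nm) of SAH-derived thiol, measured via SAHH coupling and ThioGlo3, taken immediately and after a 30 min room-temperature reaction, then normalized to the background read. Enzyme: NTMT1 at 125nM; cofactor SAM 100uM in the added reagent.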

[2] = tested on: Zika virus NS2B-NS3 protease (unlinked); assay: Optimization of GU AMC qHTS for Zika virus inhibitors: Unlinked NS2B-NS3 protease assay (AID 1347151); details: recombinant ZIKV NS2B-NS3 protease, fluorogenic AMC substrate; series mostly up to 52.5 µM; further: nearly all actives have a fitted effect of over 80% in size
Outline: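 Fluorescence gain (340/450 nm) over 15 min at room temperature, ~20% conversion, gave percent inhibition fitted to a 4-parameter Hill equation; enzyme was unlinked NS2B-NS3 (25 nM final), pH 8.0 Tris buffer.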

[3] = tested on: Zika virus NS2B-NS3 protease; assay: Primary screen GU AMC qHTS for Zika virus inhibitors (AID 1347154); details: Zika NS2B-NS3 unlinked protease, AMC fluorogenic substrate; series mostly up to 54.1 µM; further: nearly all actives have a fitted effect of over 70% in size; further: potency means the concentration at half of the fitted maximal effect
Outline: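 Unlinked Zika NS2B hydrophilic domain/NS3 protease domain noncovalent complex (25 nM final) in 10 mM Tris-HCl pH 8.0, 0.01% Tween 20, with AMC peptide substrate. Fluorescence (ex 340, em 450 nm) change over 15 min, room temperature; percent inhibition fitted to 4-parameter Hill equation.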

Furin (Homo sapiens) = Furin (Homo sapiens) (UniProt P09958); assay: Furin counterscreen qHTS for Zika virus inhibitors (AID 1347149); details: furin enzymatic counterscreen, fluorogenic substrate; series mostly up to 114 µM; further: potency means the concentration at half of the fitted maximal effect; nearly all actives have a fitted effect of over 70% in size
Outline: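 Fluorogenic cleavage of BOC-RVRR-AMC (2 microM final, Km ~15 µM) was monitored (ex 340, em 450 nm) at 37C after 15 min RT preincubation of 5 nM furin with compounds in HEPES pH 7.0 buffer with CaCl2 and Triton X-100. Percent inhibition was fitted to a 4-parameter Hill curve.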

[4] = tested on: Zika virus NS2B-NS3 protease (linked construct); assay: Confirmatory screen NINDS AMC qHTS for Zika virus inhibitors (AID 1347152); details: Purified linked NS2B-NS3, AMC substrate fluorescence; series mostly up to 56.6 µM; further: potency means the concentration at half of the fitted maximal effect; nearly all actives have a fitted effect of over 70% in size
Outline: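 IC50s from 4-parameter Hill fits of percent inhibition, based on AMC fluorescence gain (340/450 nm) over 15 min with 10 microM Bz-Nle-KRR-AMC. Enzyme: 1 nM linked NS2B-NS3 in Tris-HCl pH 8.0; 15-min compound preincubation.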

Sequence of N-terminal Xaa-Pro-Lys N-methyltransferase 1 (Homo sapiens) (Q9BV86 whole entry, looked up): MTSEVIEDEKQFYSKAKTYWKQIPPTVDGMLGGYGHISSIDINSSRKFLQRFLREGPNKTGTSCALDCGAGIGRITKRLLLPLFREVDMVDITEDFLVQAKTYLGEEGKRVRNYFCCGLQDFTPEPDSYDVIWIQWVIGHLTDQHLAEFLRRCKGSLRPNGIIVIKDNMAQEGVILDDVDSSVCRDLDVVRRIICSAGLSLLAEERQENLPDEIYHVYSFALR
Sequence of Furin (Homo sapiens) (P09958 whole entry, looked up): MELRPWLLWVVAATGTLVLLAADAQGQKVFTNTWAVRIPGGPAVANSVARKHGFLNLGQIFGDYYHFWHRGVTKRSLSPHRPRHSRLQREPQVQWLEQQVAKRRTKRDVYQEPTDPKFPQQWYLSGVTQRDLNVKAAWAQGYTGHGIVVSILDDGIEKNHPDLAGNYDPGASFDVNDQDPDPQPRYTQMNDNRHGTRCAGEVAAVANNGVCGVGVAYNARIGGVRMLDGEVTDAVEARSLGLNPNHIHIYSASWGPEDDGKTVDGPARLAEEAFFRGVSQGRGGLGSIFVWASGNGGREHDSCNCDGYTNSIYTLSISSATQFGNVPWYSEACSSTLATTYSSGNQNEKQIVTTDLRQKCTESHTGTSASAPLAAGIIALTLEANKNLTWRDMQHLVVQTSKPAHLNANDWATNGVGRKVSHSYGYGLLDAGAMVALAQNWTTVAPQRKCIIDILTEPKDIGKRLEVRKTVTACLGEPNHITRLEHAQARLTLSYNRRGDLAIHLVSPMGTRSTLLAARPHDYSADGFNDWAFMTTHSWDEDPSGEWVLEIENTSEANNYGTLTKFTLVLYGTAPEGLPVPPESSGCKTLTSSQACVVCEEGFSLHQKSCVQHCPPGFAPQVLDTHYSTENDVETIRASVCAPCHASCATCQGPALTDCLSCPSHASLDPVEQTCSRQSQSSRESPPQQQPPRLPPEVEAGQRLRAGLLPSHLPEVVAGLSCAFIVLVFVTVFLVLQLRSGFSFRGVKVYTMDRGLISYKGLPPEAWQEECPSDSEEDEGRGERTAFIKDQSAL

**Q.** Which Potency [1] does the source give for N[C@@H](Cn1ccc(=O)c(O)c1)C(=O)O here?
**A.** inactive

**Q.** And the Potency [2]?
**A.** inactive

**Q.** CCN(CC)CCNC(=O)c1ccc(NS(C)(=O)=O)cc1 was tested. Which Potency [1] did it give?
**A.** inactive

**Q.** What about the Potency [2] of the same compound?
**A.** inactive

**Q.** Nc1ncnc2n[nH]c(Nc3ccc(F)cc3)c12 was tested. Which Potency [1] did it give?
**A.** inactive

**Q.** What about the Potency [2] of the same compound?
**A.** inactive

**Q.** And the Potency [3]?
**A.** inactive

**Q.** For Cc1nc(C2CCCCC2)c(-c2ccc(S(N)(=O)=O)c(F)c2)o1, which Potency (Furin (Homo sapiens)) is on record?
**A.** 24.1 µM (active)

**Q.** And the Potency [4]?
**A.** 24.1 µM (active)

**Q.** What about the Potency [3] of the same compound?
**A.** 14.4 µM (active)

**Q.** How did the Potency [3] turn out when Cc1nc2n(c(=O)c1CCN1CCC(C(=O)c3ccc(F)cc3)CC1)CCS2 was run?
**A.** inactive

**Q.** With CCN1CCN(C(=O)N[C@@H](C(=O)N[C@@H]2C(=O)N3[C@@H]2SC(C)(C)[C@H]3C(=O)O)c2ccccc2)C(=O)C1=O as the compound, how does the Potency [3] read?
**A.** inactive

**Q.** Which Potency [3] does the source give for C[C@@H](C1=C(CCN(C)C)Cc2ccccc21)c1ccccn1 here?
**A.** inactive

**Q.** O=C(O)Cc1ccc(OCCNC[C@H](O)c2ccccc2)cc1 was tested. Which Potency [3] did it give?
**A.** inactive

**Q.** For Nc1ccc([N+](=O)[O-])c(C(F)(F)F)c1, which Potency [3] is on record?
**A.** inactive

**Q.** Which Potency [3] does the source give for CN1C(=O)c2ccccc2C1=O here?
**A.** inactive

**Q.** O=C(O)/C=C(\CC(=O)O)C(=O)O was tested. Which Potency [3] did it give?
**A.** inactive

**Q.** How did the Potency [3] turn out when Nc1nc2ccccc2n1Cc1ccc(F)cc1 was run?
**A.** inactive

**Q.** For CC(=O)O[C@@H]1CC2C3CCc4cc(OC(=O)c5ccccc5)ccc4C3CCC2(C)[C@H]1OC(C)=O (stereo partly drawn), which Potency [3] is on record?
**A.** inactive

**Q.** Which activity change, negative = inhibition [3] does the source give for CC1CN(c2cc3c(cc2F)c(=O)c(C(=O)O)cn3-c2ccc(F)cc2F)CCN1 (stereo not drawn) here?
**A.** -3.57% [at 4.99 µM]

**Q.** How did the Potency [3] turn out when O=C1CCCc2c(O)cccc21 was run?
**A.** inactive

**Q.** With O=C(C1CCCCC1)N1CC(=O)N2CCCc3ccccc3C2C1 (stereo not drawn) as the compound, how does the Potency [3] read?
**A.** inactive

**Q.** Which Potency [3] does the source give for COc1cc(C(=O)OC(COCCC(C)C)CN2CCOCC2)cc(OC)c1OC (stereo not drawn) here?
**A.** inactive

**Q.** With O=C1NC(c2ccccc2)(c2ccccc2)C(=O)N1COP(=O)(O)O as the compound, how does the Potency [3] read?
**A.** inactive

**Q.** For COc1ccc(-n2nc(CCC(=O)N(C)O)cc2-c2ccc(Cl)cc2)cc1, which Potency [3] is on record?
**A.** inactive

**Q.** How did the Potency [3] turn out when Cc1c(C)c2c(c(C)c1OC(=O)CCC(=O)OCCO)CC[C@@](C)(CCC[C@H](C)CCC[C@H](C)CCCC(C)C)O2 was run?
**A.** inactive

**Q.** How did the Potency [3] turn out when Cc1nc([N+](=O)[O-])cn1-c1ccc([N+](=O)[O-])cc1 was run?
**A.** inactive

**Q.** Which Potency [3] does the source give for C=CCNc1nc(NCC=C)nc(N2CCN(C(c3ccc(F)cc3)c3ccc(F)cc3)CC2)n1 here?
**A.** inactive

**Q.** For Cc1coc2ccccc2c1=O, which Potency [3] is on record?
**A.** inactive

**Q.** For CCNC(=O)[C@@H]1CCCN1C(=O)[C@H](CCCN=C(N)N)NC(=O)[C@H](CC(C)C)NC(=O)CNC(=O)[C@H](Cc1ccc(O)cc1)NC(=O)[C@H](CO)NC(=O)[C@H](Cc1c[nH]c2ccccc12)NC(=O)[C@H](Cc1cnc[nH]1)NC(=O)[C@@H]1CCC(=O)N1 ([pGlu]HWSYGLRP-NHEt), which Potency [3] is on record?
**A.** inactive

**Q.** Which Potency [3] does the source give for c1ccc(C(O[C@H]2CCCN(CCc3ccc4c(c3)OCO4)C2)c2ccccc2)cc1 here?
**A.** inactive

**Q.** CO/N=C(\C(=O)O)c1csc(NC(=O)CCl)n1 was tested. Which Potency [3] did it give?
**A.** inactive

**Q.** With Cc1ccc2ccc(Cl)cc2n1 as the compound, how does the Potency [3] read?
**A.** inactive

**Q.** Nc1nnnn1-c1ccccc1 was tested. Which Potency [3] did it give?
**A.** inactive

**Q.** How did the Potency [3] turn out when CCCOc1ccc2c(c1)CC[C@@H]1[C@@H]2CC[C@]2(C)C(OC)CC[C@@H]12 (stereo partly drawn) was run?
**A.** inactive

**Q.** C#Cc1ccc(-c2ccccc2F)cc1 was tested. Which Potency [3] did it give?
**A.** inactive

**Q.** CC(CCc1ccc2c(c1)OCO2)NN (stereo not drawn) was tested. Which Potency [3] did it give?
**A.** inactive

**Q.** With CCCc1c2oc(C(=O)O)cc(=O)c2cc2c(=O)cc(C(=O)O)n(CC)c12 as the compound, how does the Potency [3] read?
**A.** inactive

**Q.** Which Potency [3] does the source give for Cc1cc(C(C)(C)C)c(O)c(C(C)(C)C)c1 here?
**A.** inactive

**Q.** Which Potency [3] does the source give for OCc1cccnc1 here?
**A.** inactive

**Q.** Which Potency [3] does the source give for CC[C@@H]([C@H](C)O)n1ncn(-c2ccc(N3CCN(c4ccc(OC[C@@H]5CO[C@@](Cn6cncn6)(c6ccc(F)cc6F)C5)cc4)CC3)cc2)c1=O here?
**A.** inactive

**Q.** Which Potency [3] does the source give for C[N+]1(CC2COC(c3ccccc3)(c3ccccc3)O2)CCCCC1 (stereo not drawn) here?
**A.** inactive

**Q.** For CCOC(=O)NNc1ccc(N(CC)CC(C)O)nn1 (stereo not drawn), which Potency [3] is on record?
**A.** inactive

**Q.** CCOC(=O)C(=O)c1csc(NC=O)n1 was tested. Which Potency [3] did it give?
**A.** inactive

**Q.** How did the Potency [3] turn out when CCC(=O)Oc1ccc2c(c1)CC[C@@H]1[C@@H]2CC[C@@]2(C)[C@H]1C[C@@H](OC(=O)CC)[C@@H]2OC(=O)CC was run?
**A.** inactive

**Q.** How did the Potency [3] turn out when CC(CC1c2ccccc2CCc2ccccc21)CN(C)C (stereo not drawn) was run?
**A.** inactive

**Q.** Which Potency [3] does the source give for Cn1c(=O)c2c(ncn2CC(=O)O)n(C)c1=O here?
**A.** inactive

**Q.** Clc1ccc2c(c1)Nc1ccccc1S2 was tested. Which Potency [3] did it give?
**A.** inactive
